In ChEMBL document CHEMBL4513216, “Probing the Open Global Health Chemical Diversity Library for Multistage-Active Starting Points for Next-Generation Antimalarials” (ACS Infect Dis, 2020):
Screen size: about 68,000 compounds; about 2,700 (4%) showed an effect of 50% or more. For the sample, strong results were picked, then their nearest neighbours and some compounds at random.

system: Plasmodium berghei; assay: Screen against P. berghei liver stage (PbLuc), transformed with Luciferase, at 2uM; format: functional, HepG2; details: tested at 2 uM

SMILES	INHIBITION [%]
Cc1cnn(C2CCCN(C(=O)c3ccc(-n4cnnn4)cc3)C2)c1 (stereo not given)	15.4
Cc1ccc2cccc(Oc3nc(C)c(C(=O)O)s3)c2n1	27.11
CCN(C)C(=O)c1cccc(S(=O)(=O)NCCc2csc(N)n2)c1	67.22
Cc1nc(CN2CCCN(C(=O)c3c(C)oc(C)c3C)CC2)cs1	59.54
COC(=O)[C@H](C)NC(=O)c1cc(-c2cccc(Cl)c2)no1	11.28
CCc1nnsc1C(=O)N(C)Cc1nnc2n1CCC2	-8.74
CCn1nc(C)c(NC(=O)CN2CCC(c3ccccc3Cl)C2)c1C (stereo not given)	50.9
Cn1ccnc1CN1CCOC(Cc2ccccc2)C1 (stereo not given)	-19.43
COc1c(CNC2CCN(c3ccccn3)CC2)c(C(C)C)nn1C	-11.2
Cn1nccc1-c1nc2c(cc1C(=O)O)CCN(C(=O)C1CC1)CC2	-28.2
CC(c1ccon1)N(C)S(=O)(=O)NCc1ccccc1 (stereo not given)	-6.7
O=C(CN1C=Nc2ccccc2S1(=O)=O)NCc1ccccc1F	68.24
CC(C)c1noc(C(C)N2CCN(Cc3nnc(C4CC4)o3)CC2)n1 (stereo not given)	58.52
COCc1ncc(CN2CCC3(CCC(=O)N(CC(C)O)C3)CC2)cn1 (stereo not given)	-40.15
NC(=O)c1cccc(CC2CCN(C(=O)CO)C2)c1 (stereo not given)	-5.6
Cc1occc1CNC(=O)C1(C)CCCN(C(=O)c2ccccc2)C1 (stereo not given)	52.08
Cc1cc2nc(C(C)C)cc(N(C)CC3CCN(C(C)C)C3)n2n1 (stereo not given)	5.93
Cc1oc(-c2nc(C#N)c(N(C)C)o2)cc1S(=O)(=O)N1CCCC1	-20.66
CNC(=O)C(C)(C)N1CCC[C@H]1C(=O)NC(C)(C)C	30.4
CO[C@H]1CN(C(=O)c2cc3ccccc3[nH]2)CC[C@H]1N	13.24
CN1CCN(C)C2(CCN(Cc3ccsc3)CC2)C1=O	59.5
O=C([C@H]1C[C@@H]2CCN(c3cccc(F)c3)C[C@H]2O1)N1CCCC1	39.51
Cc1nc(C(=O)N2CCCC(n3cncn3)C2)cs1 (stereo not given)	-81.94
CN(C)c1cc(CNc2cncc(-n3cccn3)n2)ccn1	-15.92

SMILES	INHIBITION [%]
CN(C)C1COC2(CCN(S(=O)(=O)c3ccc(F)cc3)CC2)C1 (stereo not given)	42.4
N#Cc1c(F)cccc1NCCCOCC1CCOC1 (stereo not given)	-39.57
O=C(NCC(=O)N1CCc2ccccc2C1)c1cnccn1	23.94
Cc1cc(CN2C[C@@H]3CN(C(=O)c4cccn4C)CCO[C@@H]3C2)no1	9.45
COCC1CN(Cc2ccc(C)o2)Cc2nnn(C)c21 (stereo not given)	38.83
CC(C)NC(=O)CNC(=O)C12CCC(=O)N1c1cc(Cl)ccc1S2 (stereo not given)	62.51
Cc1ccc(N2CC[C@@H]3O[C@@H](COCc4cccnc4)CC[C@@H]32)nn1	-64.19
O=C(c1cccnc1)N1CCC2(CC1)CN(c1ccccn1)CCO2	-1.81
Cc1nocc1C(=O)N1CCc2c(CN(C)C)nn(C)c2C1	51.81
CN(Cc1nccn1CC(F)(F)F)C(=O)c1ccc(F)c(F)c1	32.57
Cc1ccc(-c2nc(CN3CCN(CC(=O)N(C)C)CC3)cs2)o1	4.18
CCC[C@H]1CN(CCCO)C[C@@H]1NC(=O)Cn1cc(C)cn1	3.97
CC(C)N1CCC(c2n[nH]cc2S(C)(=O)=O)CC1	53.59
Cc1nc(CN2CCCCC2CCc2ccc(O)cc2)co1 (stereo not given)	0.58
CCC[C@@H]1CN(Cc2c[nH]nc2-c2ccc(OC)cc2)C[C@H]1NC(C)=O	42.4
O=C(c1ccc(-n2cnnc2)cc1)N1CCCC(n2ccnc2)C1 (stereo not given)	56.02
CSc1ccccc1CN1C[C@@H]2CC[C@H]1CN(Cc1[nH]cnc1C)C2	8.26
CCc1cnc(C)nc1N(C)CCCc1cnn(C)c1	-32.88
Fc1ccc2c(c1)C1(CCNCC1)CC2NC1CC1 (stereo not given)	21.32
O=C(c1ccc2c(c1)COC2)N1CCC(Nc2cccnn2)CC1	31.19
CSCC[C@@H](CO)n1ccnc1-c1nccn1C	17.37
CCn1nc(C)cc1C(=O)N1CCC(Nc2ccc(C)nn2)CC1	-7.05
COc1c(C2CCCN2C(=O)c2ccnc(N(C)C)c2)c(C)nn1C (stereo not given)	30.91
O=C(CS(=O)(=O)Cc1cc(Cl)c2c(c1)OCCCO2)NCC1CC1	2.77

SMILES	INHIBITION [%]
Cn1c(CCNC(=O)C2CCCN(C3CCOCC3)C2)n[nH]c1=O (stereo not given)	-36.65
CCC(CNC(=O)CCn1cncn1)N1CCc2ccccc2C1 (stereo not given)	60
CC(C)(C)c1ncc(CNCC2CCCn3ccnc32)s1 (stereo not given)	52.98
CCCNC(=O)C(C)n1nc(-c2ccc(C)o2)cc(N)c1=O (stereo not given)	0.86
CCOc1cc(CN(C)Cc2ccccc2)ccc1OC(F)F	-5.59
CCOC(=O)N1CCN(C(=O)c2cc(-c3ccc(C)cc3)on2)CC1	21.28
O=C(NCC(=O)N1CCCC1)c1nn(-c2ccccc2F)cc1O	-8.52
CC(C)CN1CC[C@@H]2[C@H](CC1)N(C(=O)c1ccccc1)CCS2(=O)=O	-1.31
O=C(c1ccc(Cl)s1)N1CCCn2nc(CN3CC[C@H](F)C3)cc2C1	-13.81
CCC(O)CNc1ccc(-c2nc(CC(C)C)no2)cn1 (stereo not given)	69.71
Cc1cc(N)cc(C2CN(Cc3cc[nH]n3)CCO2)n1 (stereo not given)	26.14
Cc1cc(C)c(CNC(=O)NCc2ccncc2)c(=O)[nH]1	26.76
Cc1nc(C)n(C2CCCN(C(=O)c3csnn3)C2)n1 (stereo not given)	53.45
O=C(NCc1ccccn1)[C@@]12CCO[C@@H]1CCN(c1ncccn1)C2	-20.87
Cc1cccc(CN2CCCCC23CCNC3)n1 (stereo not given)	22.16
COCC1CN(Cc2ccoc2)Cc2nn(C)cc21 (stereo not given)	17.69
CSCC(C)NS(=O)(=O)c1ccc(C)c(N(C)C)c1 (stereo not given)	-1.57
O=C1CCc2cc(NC(=O)C3CCCN3c3nccs3)ccc2N1 (stereo not given)	-73.41
CC[C@@H]1N(Cc2ccc(F)cc2)CCC[C@]12CCC(=O)N2C	25.46
CCOCC(=O)N1Cc2nccn2CC(CN(C)C)C1 (stereo not given)	-8.84
CCCC(=O)N(CCCN1CCOCC1)c1nc2c(C)c(C)ccc2s1	-3.67
Cc1nn(CCC#N)c(C)c1CCC(=O)N(C(C)C)C1CC1	52.6
